# According to PubChem BioAssay (NCATS):
# Inconclusive results are not listed. A call without a number means that no potency is given here. Active and inactive are the calls of the source. Unless noted, calls follow the shape of the dose curve; as a rule, active = well fitted curve in the direction sought with a large enough effect; inconclusive = small, poorly fitted or top-dose-only effect, or another doubt; inactive = no such curve, though single readings can be large; an effect the other way counts as inactive or inconclusive.
# Legend:
# [1] = qHTS assay for measurement of the activity of small molecule inhibitors on Zika virus induced Caspase-3 activity in human iPSC derived neural progenitor cells (hNPCs) (AID 1224857); also: nearly all actives have a fitted effect of over 65% in size
# Procedure, shortened: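 In medium with heparin 2 ug/ml and cyclopamine 2 uM, hNPCs (350 cells/well) received compound for one hour and then Zika virus at 2 FFU/cell; caspase activity was measured by Caspase-Glo 3/7 luminescence 6 h post-infection.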
# [2] = qHTS assay for measurement of the activity of small molecule inhibitors on Zika virus induced Caspase-3 activity in human astrocytoma cells (AID 1224859)
# Procedure, shortened: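 A cell-based luminescent caspase-3/7 assay used SNB-19 cells infected with ZIKV (2 FFU/cell) for 6 h following 1 h compound pretreatment.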
# [3] = qHTS assay to identify small molecule inhibitors of chordoma cells - UCH-1 (AID 1259355); also: nearly all actives have a fitted effect of over 55% in size; also: potency is read from the fitted curve at half-maximal effect
# Procedure, shortened: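 800 cells/well, overnight attach; compounds pinned at 15 concs, then auranofin/camptothecin/doxorubicin/rubitecan/topotecan combo added; 48hr 37 C, 5% CO2; CellTiter-Glo, 30min RT, luminescence.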
# [4] = qHTS profiling of the MIPE4 collection as inhibitors of Plasmodium falciparum (3D7) proliferation (AID 743344; call rule not given here); details: P. falciparum 3D7 in erythrocytes, SYBR Green DNA fluorescence, 72 h; at 28.5 µM (top of the series)
# Source text: Plasmodium falciparum is a virulent malarial parasite that kills 1-2 million people worldwide each year. Transmitted by mosquitoes, the sporozoite form of the parasite enters the blood stream to infect hepatocytes, where they become merozoites that infect red blood cells (erythrocytes). Within erythrocytes, merozoites begin a […] cycle of growth and division, after which the parasite is released to infect new red blood cells. Gametocytes, which form within erythrocytes as well, circulate in the bloodstream and are ingested by the mosquito, thereby completing the life cycle. To profile malarial isolates for differential chemical responses and to identify inhibitors of malarial growth, an assay that measures P. falciparum growth and replication within erythrocytes was employed. This assay uses a DNA binding fluorescent dye (SYBR Green) to detect parasite DNA following cell lysis. Because mature erythrocytes lack DNA, only Plasmodium-derived DNA is detected.
# The SYBR Green viability assay was adapted from a method described previously (Plouffe et al., 2008). For screening 3 ul culture medium was dispensed into 1536 well black clear bottom plates (Aurora Biotechnologies) using a Multidrop Combi (Thermo Fisher Scientific Inc.), 23 nL compounds in DMSO were added by a pin tool (Kalypsys), and 5 ul of erythrocytes infected with P. falciparum (0.3% parasitemia, 2.5% hematocrit final concentration) were added. The plates were incubated at 37 C in a humidified incubator in 5% CO2 for 72 h, and 2 ul lysis buffer (20 mM Tris HCl, 10 mM EDTA, 0.16% saponin, 1.6% triton X, 10X SYBR Green I supplied as 10,000X […] by Invitrogen) was added to each well. […] The following morning, fluorescence intensity at 485(14) nm excitation and 535(25) nm emission wavelengths was measured on an EnVision (Perkin Elmer) plate reader. Plate reads were normalized relative to the control inhibitor (0.29 uM artemisinin) and vehicle (DMSO) wells present on each plate and then corrected by an algorithm using vehicle-only control plates at the beginning and end of the compound plate stack.
# [5] = qHTS profiling of the MIPE4 collection as inhibitors of Plasmodium falciparum (DD2) proliferation (AID 743345; call rule not given here); details: P. falciparum Dd2 in erythrocytes, SYBR Green DNA, 72 h; at 28.5 µM (top of the series)
# Procedure, shortened: (§1)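 Parasite DNA was quantified by SYBR Green I fluorescence (ex 485, em 535 nm) after overnight lysis in saponin/Triton buffer at room temperature. Cultures at 0.3% parasitemia and 2.5% hematocrit were first exposed to compound for 72 h at 37 C; signals were normalised to artemisinin (0.29 uM) and vehicle wells.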
# [6] = qHTS profiling of the MIPE4 collection as inhibitors of Plasmodium falciparum (DD2) proliferation (Rep 2) (AID 743346; call rule not given here); details: P. falciparum Dd2 in erythrocytes, SYBR Green DNA, 72 h; at 28.5 µM (top of the series)
# Procedure, shortened: as §1
# [7] = qHTS profiling of the MIPE4 collection as inhibitors of Plasmodium falciparum (HB3) proliferation (AID 743347; call rule not given here); details: P. falciparum HB3 in erythrocytes, SYBR Green DNA, 72 h; at 28.5 µM (top of the series)
# Procedure, shortened: as §1
# [8] = qHTS profiling for inhibitors of Plasmodium falciparum (3D7) proliferation (AID 743322; call rule not given here;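 also: infected erythrocytes exposed to compound for 72 h before lysis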); details: P. falciparum 3D7 proliferation; at 28.7 µM (top of the series) unless noted
# Procedure, shortened: as §1
# [9] = qHTS profiling for inhibitors of Plasmodium falciparum (DD2) proliferation (AID 743323; call rule not given here); details: lower = more inhibition; at 28.7 µM (top of the series) unless noted
# Procedure, shortened: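 SYBR Green fluorescence (ex 485, em 535 nm) of lysed cultures gives parasite DNA content; wells normalized to artemisinin (0.29 uM) and DMSO controls. Infected red cells: 0.3% parasitemia, 2.5% hematocrit, 72 h, 37 C.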
# [10] = qHTS profiling for inhibitors of Plasmodium falciparum (HB3) proliferation (AID 743324); details: Plasmodium falciparum HB3 blood-stage proliferation; at 28.7 µM (top of the series)
# Procedure, shortened: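 SYBR Green fluorescence (485 ex/535 em) of lysed cultures, incubated overnight at room temperature in the dark, quantifies parasite DNA. Infected erythrocytes at 0.3% parasitemia and 2.5% hematocrit were exposed 72 h; values normalized to DMSO and 0.29 uM artemisinin controls.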
structure (smiles),measurement,setting,value
C#CCN(C)CCCOc1ccc(Cl)cc1Cl,outcome,[1],inactive
same,outcome,[2],inactive
same,Potency,[3],inactive
CCCCNc1ccc(C(=O)OCCN(C)C)cc1,outcome,[1],inactive
same,outcome,[2],inactive
same,Potency,[3],inactive
Cc1nc2ccccn2c(=O)c1CCN1CCC(C(=O)c2ccc(F)cc2)CC1,outcome,[1],inactive
same,outcome,[2],inactive
same,Potency,[3],inactive
CN(C)C(=O)Oc1ccc[n+](C)c1,outcome,[1],inactive
same,outcome,[2],inactive
same,Potency,[3],inactive
COc1cc2c(cc1OC)-c1cc(=Nc3c(C)cc(C)cc3C)n(C)c(=O)n1CC2,outcome,[1],inactive
same,outcome,[2],inactive
same,Potency,[3],25.1 µM (active)
c1cnc(N2CCN(Cc3ccc4c(c3)OCO4)CC2)nc1,outcome,[1],inactive
same,outcome,[2],inactive
same,Potency,[3],inactive
CC(=O)[C@]1(O)Cc2c(O)c3c(c(O)c2[C@@H](O[C@H]2C[C@H](N)[C@H](O)[C@H](C)O2)C1)C(=O)c1ccccc1C3=O,outcome,[1],inactive
same,outcome,[2],inactive
same,Potency,[3],0.794 µM (active)
CC(=O)OCC1=C(C(=O)O)N2C(=O)[C@@H](NC(=O)Cc3cccs3)[C@H]2SC1,outcome,[1],inactive
same,outcome,[2],inactive
same,Potency,[3],inactive
CSc1ccc(C(=O)c2[nH]c(=O)[nH]c2C)cc1,outcome,[1],inactive
same,outcome,[2],inactive
same,Potency,[3],inactive
COCCOC(=O)C1=C(C)NC(C)=C(C(=O)OC(C)C)C1c1cccc([N+](=O)[O-])c1 (stereo not given),outcome,[1],inactive
same,outcome,[2],inactive
same,Potency,[3],inactive
CCN(CC)CCNC(=O)c1ccc(NC(C)=O)cc1,outcome,[1],inactive
same,outcome,[2],inactive
same,Potency,[3],inactive
C[n+]1cc2c3c(ccc2c2ccc4cc5c(cc4c21)OCO5)OCO3,outcome,[1],inactive
same,outcome,[2],inactive
same,Potency,[3],12.6 µM (active)
CN(C(=O)CCCOc1ccc2[nH]c(=O)ccc2c1)C1CCCCC1,outcome,[1],inactive
same,outcome,[2],inactive
same,Potency,[3],inactive
NC(=O)c1cn(Cc2c(F)cccc2F)nn1,outcome,[1],inactive
same,Potency,[3],inactive
FC(F)(F)c1ccccc1-n1ccnc1,outcome,[1],inactive
same,outcome,[2],inactive
same,Potency,[3],inactive
CC(C)COCC(CN(Cc1ccccc1)c1ccccc1)N1CCCC1 (stereo not given),"parasite growth, % of DMSO control",[4],5.43%
same,"parasite growth remaining, % of DMSO control (lower = more inhibition)",[5],7.8%
same,"parasite growth, % of control (lower = inhibition)",[6],16%
same,"growth, % of control",[7],2.98%
same,outcome,[1],inactive
same,outcome,[2],inactive
same,Potency,[3],inactive
O=C(O)CN(CCOCCOCCN(CC(=O)O)CC(=O)O)CC(=O)O,outcome,[1],inactive
same,outcome,[2],inactive
same,Potency,[3],inactive
CC1=C(C)C(=O)C(CCCCC#CCCCC#CCO)=C(C)C1=O,outcome,[1],inactive
same,outcome,[2],inactive
same,Potency,[3],inactive
C[C@]12CC[C@@H]3c4ccc(O)cc4C[C@@H](CCCCCCCCCS(=O)CCCC(F)(F)C(F)(F)F)[C@H]3[C@@H]1CC[C@@H]2O (stereo not given in full),outcome,[1],inactive
same,outcome,[2],inactive
same,Potency,[3],inactive
CNCCC(Oc1ccccc1OC)c1ccccc1 (stereo not given),remaining parasite growth % (stronger effect = lower value),[8],104%
same,"activity, percent of control",[9],48%
same,"remaining proliferation (% of control), lower = more inhibition",[10],91.8%
same,outcome,[1],inactive
same,outcome,[2],inactive
same,Potency,[3],inactive
N[C@@H](COP(=O)(O)O)C(=O)O,outcome,[1],inactive
same,outcome,[2],inactive
same,Potency,[3],inactive
c1cc(CN2CCCCC2)cc(OCCCNc2nc3ccccc3s2)c1,outcome,[1],inactive
same,outcome,[2],inactive
same,Potency,[3],inactive
CC(C)(Oc1ccc(CCNC(=O)c2ccc(Cl)cc2)cc1)C(=O)O,outcome,[1],inactive
same,outcome,[2],inactive
same,Potency,[3],inactive
CN(C)CC/C=C1\c2ccccc2COc2ccccc21,remaining parasite growth % (stronger effect = lower value),[8],96.2% [at 9.63 µM]
same,"activity, percent of control",[9],49.5% [at 9.63 µM]
same,outcome,[1],inactive
same,outcome,[2],inactive
same,Potency,[3],inactive
